TCR act: activates T cell receptor signaling; primary human leukocytes, anti-CD3, IL-2 HTRF, 48 h; Potency, µM (titrated, usually from 9.22 µM), inactives show top-dose activation of IL-2 secretion, usual class: activators; 330,000 tested, under 10 active; AID 504894; note: % of control where 0% means no effect
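1) Mix primary human leukocytes, a-CD3 beads and compound. 2) Incubate 48 hr. 3) Add HTRF IL-2 reagents (a-IL-2-K, a-IL-2-d2).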
uPA surface inh: inhibitors of cell surface uPA generation. Potency, µM (highest dose often 38.3 µM), without a hit: at the highest dose activity change, negative = inhibition, actives largely listed as inhibitors. cell surface uPA generation assay, qHTS. actives 0.31% (n = 330,000). AID 540303; active = well fitted inhibition curve with a large enough effect; inconclusive = small, poorly fitted or top-dose-only effect; inactive = no such curve, though single readings can be large or run the other way; tested in mouse RAW 264.7 cells; note: potency is the fitted concentration of half-maximal effect; % is set by controls: 0 for no effect and ±100 for the full control effect; nearly all actives have a fitted effect of over 55% in size
Vif-APOBEC3G blk: Vif-A3G binding inhibition; HeLa A3G-eYFP + Vif (tagged APOBEC3G with the HIV-1 protein that degrades it), YFP fluorescence, overnight; Potency, µM (titrated, usually from 46.1 µM), without a hit: at the highest dose activity, negative = active, usual class: inhibitors; actives 0.076% (n = 410,000); AID 602310; note: potency is the fitted concentration of half-maximal effect; % is set by controls: 0 for no effect and ±100 for the full control effect; nearly all actives have a fitted effect of over 60% in size
Target sequence (Q9HC16 whole entry, looked up): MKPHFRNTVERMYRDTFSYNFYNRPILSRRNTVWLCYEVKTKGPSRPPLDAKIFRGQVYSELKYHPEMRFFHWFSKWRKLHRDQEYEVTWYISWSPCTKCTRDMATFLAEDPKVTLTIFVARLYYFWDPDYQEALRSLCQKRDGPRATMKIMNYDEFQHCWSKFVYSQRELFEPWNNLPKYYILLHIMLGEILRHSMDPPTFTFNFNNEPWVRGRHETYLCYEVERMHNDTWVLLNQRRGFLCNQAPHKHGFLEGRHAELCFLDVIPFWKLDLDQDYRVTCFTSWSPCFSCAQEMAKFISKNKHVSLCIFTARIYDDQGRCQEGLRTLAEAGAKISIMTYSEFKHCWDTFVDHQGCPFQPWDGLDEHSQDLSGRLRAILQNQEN
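HeLa cells stably expressing Vif and C-terminally eYFP-tagged A3G, seeded overnight at 37 deg C, then exposed to compound by pintool overnight at 37 deg C. Rise in yellow fluorescence (Ex 488/Em 500-530, Acumen) marks blocked Vif-driven A3G degradation.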
Vif-APOBEC3F blk: inhibitors of Vif-A3F interaction; AID 602313; Potency, µM (top dose mostly 46.1 µM), for the others: at the highest dose activity, negative = active; HeLa A3F-eYFP + Vif (tagged APOBEC3F with the HIV-1 protein that degrades it), YFP fluorescence increase; actives 0.2% (n = 390,000); note: potency is the fitted concentration of half-maximal effect; % of control where 0% means no effect; nearly all actives have a fitted effect of over 65% in size
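Fluorescence increase (Ex 488/Em 500-530) after overnight compound treatment at 37 deg C flags inhibition of Vif-driven A3F-eYFP loss in stable HeLa A3F-eYFP/Vif cells seeded overnight beforehand.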
MBNL1 CUG block: MBNL1-poly(CUG) RNA binding inhibition; Q9NR56; TR-FRET MBNL1-His/biotin-(CUG)12 binding, 665/545 ratio; Potency, µM (top dose mostly 57.5 µM), for inactives: at the highest dose activity change, negative = inhibition, hits mostly inhibitors; actives 0.036% (n = 280,000); AID 2675; active = well fitted inhibition curve with a large enough effect in the signal ratio, with a control signal flat, not every such curve was filed as active; inconclusive = small, poorly fitted or top-dose-only effect, or effect the other way, or a change in a side signal; inactive = no such curve, though single readings can be large or run the other way; the % refers to the signal ratio; note: potency is the fitted concentration of half-maximal effect; % is set by controls: 0 for no effect and ±100 for the full control effect
Target sequence (Q9NR56 whole entry, looked up): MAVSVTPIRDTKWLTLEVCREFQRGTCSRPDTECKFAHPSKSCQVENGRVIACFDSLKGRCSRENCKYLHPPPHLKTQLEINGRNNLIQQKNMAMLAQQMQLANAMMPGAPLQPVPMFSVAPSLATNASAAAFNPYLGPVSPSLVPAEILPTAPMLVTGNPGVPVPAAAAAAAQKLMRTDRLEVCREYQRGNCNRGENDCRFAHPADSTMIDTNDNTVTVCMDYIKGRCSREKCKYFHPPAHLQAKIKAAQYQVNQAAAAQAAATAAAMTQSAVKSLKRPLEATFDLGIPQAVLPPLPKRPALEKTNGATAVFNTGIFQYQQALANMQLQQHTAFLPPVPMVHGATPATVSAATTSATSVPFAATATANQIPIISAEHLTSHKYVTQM
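TR-FRET readout: Ex 340 nm, 665/545 nm emission ratio, normalized to buffer-only (basal) and MBNL1-(CUG)12 controls. Complex of MBNL1-His with Biotin-(CUG)12, compounds 92 nM–58 uM, incubated 60 min at room temperature.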
Chronic BCR inh: inhibitors of chronic active B-cell receptor signaling. ABC-DLBCL IkBa-CBG/CBR reporter, luminescence ratio, 4 h. Potency, µM (series often up to 46.1 µM), for inactives: at the top dose activity change, negative = inhibition, most hits filed as inhibitors. actives 0.05% (n = 340,000). AID 493014; active = well fitted inhibition curve with a large enough effect in the signal ratio, with a control signal flat, not every such curve was filed as active; inconclusive = small, poorly fitted or top-dose-only effect, or effect the other way, or a change in a side signal; the % refers to the signal ratio;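 note: potency is the fitted concentration of half-maximal effect; plate controls were basal doxycycline-induced cells for no effect and cells given 10 µM MG132 for full effect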
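Concentration-response series (up to 46 uM) were applied to TMD8 dual-reporter cells for 4 h at 37C with doxycycline. Green/red ratio, after filter-overlap correction, defined %Activity; red signal alone was normalised to basal cells and zero luminescence.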
Starred values were filed as active, the others as inactive; ? = inconclusive; / = no result given; [ ] = another dose, or the depositor's remark. Hits are enriched below; roughly 0.54% of the tested compounds scored in any of these assays. Unless noted, calls come from the whole dose curve; as a rule, active = well fitted curve in the direction sought with a large enough effect; inconclusive = small, poorly fitted or top-dose-only effect, or another doubt; inactive = no such curve, though single readings can be large; an effect the other way counts as inactive or inconclusive.

SMILES | TCR act | uPA surface inh | Vif-APOBEC3G blk | Vif-APOBEC3F blk | MBNL1 CUG block | Chronic BCR inh
CC(C)CCCn1c(O)c(/C=C2/C=CC=N2)c(=O)[nH]c1=O | 1%[46.1 µM] | -6% | ? | 25µM* | ? | ?
COc1ccc(-c2csc(NC(=O)C3CCN(C(=O)c4ccc(F)cc4)CC3)n2)cc1OC | -3% | ? | 5% | 2% | 4% | ?
COc1cc(NC(=O)c2cccc(C)c2)ccc1NC(=O)c1cc2ccccc2o1 | 10% | 0% | -9% | 1% | 9% | ?
N#CC1c2ccccc2-n2nncc2CN1Cc1cc(Cl)cc(Cl)c1 (stereo unspecified) | 3% | 4.5µM* | ? | 1% | / | /
CN1CCc2c(C#N)c(Cl)nc(Cl)c2C1 | -3%[46.1 µM] | 11µM* | 6% | -14% | 22% | ?
COc1cc(C(O)c2nc3ccccc3s2)cc(OC)c1OC (stereo unspecified) | -4% | -14% | 1% | 2% | 1% | ?
COc1ccc(CN2Cc3cnnn3-c3ccccc3C2C#N)cc1 (stereo unspecified) | 0% | 5.6µM* | ? | 7% | / | /
CC1=NN(C(=O)c2ccoc2C)C(O)(C(F)(F)F)C1 (stereo unspecified) | 0% | 1% | 0% | -16% | -10% | ?
O=C(Nc1nnc(-c2ccc3c(c2)CCCC3)o1)c1ccccc1 | -4% | 10µM* | -13% | -14% | -2% | ?
c1ccc2c(c1)[nH]c1cnccc12 | -3% | 8% | 2% | 2% | 15% | ?
CSc1ccc(C(=O)C2CCCN(C(=O)CCc3c(C)nn(C)c3C)C2)cc1 (stereo unspecified) | -2% | ? | -1% | -16% | / | /
COc1ccc(C[C@@H]2c3cc(O)c(OC)cc3CCN2C)cc1O | 3% | 12% | 2% | 0% | -14% | 3%
COc1ccc(-n2c(/C=C3\C(=O)Nc4ccccc43)nc3ccccc3c2=O)cc1 | -4% | 0% | 1% | 0% | 3% | -8%
Cc1cccc(-n2c(/C=C/c3ccc([N+](=O)[O-])o3)nc3ccccc3c2=O)c1 | 1%[46.1 µM] | -8% | ? | 8.9µM* | / | 0%
O=C1c2ccccc2-c2cc3ccccc3cc21 | -9% | 2% | 0% | 2% | / | /
Cc1cccc(-n2c(/C=C/c3c(C)[nH]c4ccccc34)nc3ccccc3c2=O)c1 | / | / | -10% | 10µM* | / | /
COc1ccc(-c2ccccc2[C@H]2[C@@H]3C=CC[C@@H](C)[C@@H]3C(=O)N2Cc2ccccc2)cc1 | -1%[46.1 µM] | ? | -6% | -1% | / | 7%
CCN(CC)c1ccc(N=Cc2c(O)n(CCC3=CCCCC3)c(=O)[nH]c2=O)cc1 | 4% | 5% | -5% | 22µM* | 5% | 3%
CN1C(=O)C(=Cc2ccc(N3CCOCC3)o2)C(=O)N(C)C1=O | 1%[46.1 µM] | 5% | -10% | 11µM* | ? | 6%
O=C(Nc1cccc(-c2csc(Nc3ccccc3)n2)c1)c1ccccc1 | -4% | ? | -16% | 7% | 2% | ?
COc1cc(OC)c(/C=C2\C(=O)Nc3ccccc32)c(OC)c1 | -11% | 7.9µM* | ? | 2% | / | ?
C[n+]1c(-c2ccccc2)c2cc(N)ccc2c2ccc(N)cc21 | 16% | 7.1µM* | 8% | 7% | ? | ?
Cc1c2ccncc2c(C)c2c1[nH]c1ccccc12 | 6% | 0.89µM* | ? | 10µM* | ? | ?
Cc1ccc(C(=O)Nc2ccccc2C(=O)NC(Cc2ccccc2)C(=O)O)cc1 (stereo unspecified) | 4% | -2% | -2% | -5% | -10% | ?
COc1ccc(-c2c[n+](CC(=O)OC3CC(C)CCC3C(C)C)c3n2CCC3)cc1 (stereo unspecified) | 2% | 6.3µM* | 2% | 0% | -3% | ?
SMILES | TCR act | uPA surface inh | Vif-APOBEC3G blk | Vif-APOBEC3F blk | MBNL1 CUG block | Chronic BCR inh
CNS(=O)(=O)c1ccc(N=Cc2c(O)n(-c3cccc(C)c3)c(=O)[nH]c2=O)cc1 | 0% | 0% | -5% | 0% | 0% | 7%
CC(=O)Nc1ccc2nc(NC(=O)c3ccc([N+](=O)[O-])o3)sc2c1 | 10% | -5% | 13µM* | 5% | ? | ?
O=c1[nH]c(CN2CC=C(c3ccccc3)CC2)nc2scc(-c3ccccc3)c12 | 5% | 9% | ? | 10µM* | 16% | -1%
Cc1ccc(-c2nc3c(=O)n(C)c(=O)nc-3n(C)n2)cc1 | / | / | -13% | / | / | /
CC(C)(C)C(=O)Nc1ccc(-c2csnn2)cc1 | -1% | ? | 2% | 1% | -6% | -1%
CS(=O)(=O)Nc1cccc(C2=NN(C(=O)c3ccco3)C(c3cccs3)C2)c1 (stereo unspecified) | 6% | ? | -24% | 0% | ? | ?
O=C1NC(=O)N(Cc2ccccc2)C(=O)/C1=C\c1ccco1 | -1% | -4% | -14% | -35% | 13% | 9%
CCS(=O)(=O)N1N=C(c2cccc(NS(C)(=O)=O)c2)CC1c1ccccc1 (stereo unspecified) | / | 1% | 10µM* | 10µM* | ? | 1%
O=C1c2ccccc2-c2cccc3cccc1c23 | -4% | 8.9µM* | -3% | ? | / | /
Cc1ccccc1N1C(=O)NC(=O)/C(=C/c2ccc(N3CCOCC3)o2)C1=O | 6% | 0% | -22% | ? | / | -9%
CCc1ccc(N2C(=O)NC(=O)/C(=C\C=C\c3ccco3)C2=O)cc1 | 5% | 8.9µM* | ? | ? | -4% | 8%
Cc1ccc(C)c(NC(=O)Cn2nc(C)c3nn(-c4ccc(Cl)cc4)c(C)c3c2=O)c1 | / | / | 1% | ? | / | /
O=C1NC(=O)N(c2ccc3c(c2)OCO3)C(=O)/C1=C\c1ccc(N2CCCCC2)o1 | -2%[46.1 µM] | 4% | -15% | 4.5µM* | ? | ?
CCOC(=O)C1(Cc2ccc(Cl)cc2)CCN(C(C)Cc2ccc(O)c(OC)c2)CC1 (stereo unspecified) | 4% | ? | 4% | -3% | -1% | ?
Cc1n[nH]c(C)c1CCCCOc1ccccc1[N+](=O)[O-] | 2% | ? | 0% | 0% | 6% | -20%
O=[N+]([O-])NC1=NCCN1Cc1ccc(Cl)nc1 | 9% | 1.1µM* | 2% | 2% | -5% | -7%
CN(CC(=O)Nc1ccc(Cl)c(C(F)(F)F)c1)C(=O)c1ccc(OCC2CCCO2)cc1 (stereo unspecified) | 10% | ? | -8% | -18% | / | -2%
COc1ccc(/C=C2\Oc3cc(OC(=O)N4CCOCC4)ccc3C2=O)c(OC)c1 | -11% | 5% | ? | 25µM* | / | 3%
Cc1ccc(Nc2nc(N)nc(CCl)n2)c(C)c1 | 1% | 4µM* | -20% | 3% | -7% | -19%

Assay outcomes from PubChem BioAssay.
